Key:
Settings in all cases: concentration: 1 μM, replicates: in singlicate; n = 1
[1] = tested on: PIK3C2G
[2] = tested on: PIK3CA
[3] = tested on: PIK3CB
[4] = tested on: PIK3CD
[5] = tested on: PIK3CG
[6] = tested on: T1, PIK4CB
T1 construct: gene PI4KB

[7] = tested on: PIKFYVE
[8] = tested on: PIM1
[9] = tested on: PIM2
[10] = tested on: PIM3
[11] = tested on: PIP5K1A
[12] = tested on: PIP5K1C
[13] = tested on: PIP5K2B
[14] = tested on: T2, PIP5K2C
T2 construct: gene PIP4K2C

[15] = tested on: T3, PKAC-alpha
T3 construct: gene PRKACA

[16] = tested on: T4, PKAC-beta
T4 construct: gene PRKACB

[17] = tested on: PKMYT1
[18] = tested on: PKN1
[19] = tested on: PKN2
[20] = tested on: PLK1
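Also: KINOMEscan kinase panel screen.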

| SMILES | %Inh [1] [%] | %Inh [2] [%] | %Inh [3] [%] | %Inh [4] [%] | %Inh [5] [%] | %Inh [6] [%] | %Inh [7] [%] | %Inh [8] [%] | %Inh [9] [%] | %Inh [10] [%] | %Inh [11] [%] | %Inh [12] [%] | %Inh [13] [%] | %Inh [14] [%] | %Inh [15] [%] | %Inh [16] [%] | %Inh [17] [%] | %Inh [18] [%] | %Inh [19] [%] | %Inh [20] [%] |
| --- | --- | --- | --- | --- | --- | --- | --- | --- | --- | --- | --- | --- | --- | --- | --- | --- | --- | --- | --- | --- |
| Fc1cc(Cl)ccc1Nc1ccnc2cc(-c3ccc(CN4CCOCC4)o3)ccc12 [GW560109] | 0 | 0 | 0 | 21 | 0 | 16 | 5 | 0 | 0 | 0 | 0 | 44 | 31 | 75 | 8 | 37 | 0 | 100 | 0 | 0 |
| CN(c1ccc(NC(=O)Nc2cccc(Cl)c2)cc1)c1ccnc(N)n1.Cl [GW830707] | 11 | 0 | 20 | 48 | 0 | 3 | 0 | 0 | 11 | 3 | 12 | 0 | 0 | 29 | 13 | 26 | 3 | 0 | 0 | 26 |
| COc1cccc(CC(=O)N2CCc3cc(-c4cn(C)c5ncnc(N)c45)ccc32)c1 [GSK2608899] | 0 | 6 | 14 | 0 | 27 | 0 | 0 | 19 | 0 | 2 | 0 | 10 | 34 | 0 | 4 | 12 | 10 | 19 | 0 | 9 |
| Fc1cc(Cl)ccc1Nc1ccnc2cc(-c3ccc(CN4CCSCC4)o3)ccc12 [GW560106] | 0 | 0 | 0 | 9 | 0 | 0 | 1 | 8 | 0 | 0 | 30 | 59 | 9 | 74 | 27 | 22 | 0 | 0 | 0 | 0 |
| COc1cc(Nc2nccc(N3CCC(NS(=O)(=O)c4ccc(NC(C)=O)cc4)CC3)n2)cc(OC)c1OC [GSK1379825] | 9 | 0 | 0 | 91.6 | 99.7 | 9 | 82 | 0 | 0 | 0 | 11 | 56 | 0 | 77 | 0 | 0 | 40 | 16 | 0 | 4 |
| Nc1ncc(-c2cn[nH]c2)c2scc(-c3ccc4c(c3)CCN4C(=O)Cc3ccccc3)c12 [GSK2593067] | 0 | 0 | 0 | 5 | 0 | 25 | 0 | 0 | 0 | 0 | 0 | 30 | 0 | 0 | 20 | 19 | 0 | 12 | 9 | 0 |
| Cc1ccccc1CC(=O)N1CCc2cc(-c3cn(C)c4ncnc(N)c34)ccc21 [GSK2603346] | 0 | 0 | 0 | 25 | 0 | 0 | 0 | 0 | 0 | 0 | 0 | 15 | 0 | 5 | 0 | 0 | 0 | 15 | 20 | 0 |
| CN(c1ccc2c(c1)nc(NCc1ccccc1)n2C)c1ccnc(Nc2ccc(CS(C)(=O)=O)cc2)n1.Cl [GW811603] | 0 | 0 | 41 | 0 | 29 | 26 | 50 | 0 | 0 | 0 | 23 | 44 | 0 | 79 | 0 | 0 | 0 | 0 | 0 | 0 |
| COc1cc(Nc2ccnc3cc(-c4ccncc4)ccc23)cc(OC)c1OC.Cl [GW494610] | 0 | 0 | 0 | 0 | 0 | 0 | 0 | 11 | 0 | 0 | 0 | 36 | 8 | 27 | 0 | 2 | 0 | 0 | 7 | 0 |
| Cc1ccc(NC(=O)c2ccnc(N3CCCCC3)c2)cc1-c1ccc(C(=O)NCC2CC2)cc1 [GW775610] | 0 | 0 | 0 | 0 | 36 | 8 | 24 | 0 | 0 | 0 | 0 | 5 | 0 | 14 | 0 | 10 | 8 | 0 | 0 | 0 |
| Cc1cccc(Nc2nc(N[C@H]3CCCC[C@H]3N)ncc2C(N)=O)c1.Cl [GSK986310] | 0 | 0 | 0 | 0 | 3 | 0 | 0 | 43 | 56 | 88 | 0 | 63 | 9 | 12 | 19 | 29 | 16 | 34 | 9 | 1 |
| COc1cccc(-c2nc(-c3ccccc3)[nH]c2-c2ccncc2)c1 [SB-610250] | 0 | 0 | 0 | 0 | 0 | 13 | 63 | 1 | 0 | 0 | 0 | 38 | 39 | 8 | 0 | 0 | 0 | 0 | 0 | 0 |
| CC(=O)Nc1cn2nc(Oc3cccc(NC(=O)c4cccc(C(F)(F)F)c4)c3)ccc2n1 | 0 | 0 | 0 | 0 | 0 | 0 | 0 | 9 | 9 | 0 | 11 | 5 | 0 | 32 | 8 | 52 | 0 | 0 | 23 | 0 |
| COc1ccc(C2=C(Nc3cccc(O)c3)C(=O)NC2=O)cc1 [SB-390766] | 0 | 0 | 0 | 2 | 0 | 9 | 0 | 9 | 0 | 0 | 4 | 82 | 0 | 10 | 0 | 0 | 13 | 0 | 38 | 95.9 |
| Cc1ccc(NC(=O)c2cccc(N3CCCCC3)c2)cc1-c1ccc(C(=O)NCC2CC2)cc1 [GSK1917008] | 45 | 1 | 0 | 25 | 0 | 11 | 0 | 15 | 0 | 0 | 0 | 25 | 8 | 0 | 0 | 14 | 0 | 17 | 0 | 0 |
| CCNC(=O)/C=C/c1n[nH]c2cc(Sc3ccccc3C(=O)NC)ccc12 | 1 | 13 | 21 | 0 | 36 | 0 | 1 | 35 | 5 | 0 | 0 | 0 | 33 | 0 | 4 | 21 | 30 | 0 | 17 | 0 |
| Cn1cc(-c2cnc(N)c3c(-c4ccc5c(c4)CCN5C(=O)Cc4ccccc4)csc23)cn1 [GSK2593074] | 35 | 8 | 0 | 0 | 3 | 100 | 0 | 0 | 15 | 1 | 0 | 0 | 1 | 0 | 9 | 0 | 8 | 0 | 7 | 0 |
| O=C(Nc1n[nH]c2cc(-c3cccs3)ccc12)C1CC1 [SB-731284] | 1 | 3 | 35 | 0 | 27 | 0 | 9 | 0 | 0 | 0 | 21 | 96.7 | 15 | 35 | 0 | 0 | 0 | 5 | 0 | 64 |
| CC(C)c1nc(-c2ccc(F)c(NS(=O)(=O)c3c(F)cccc3F)c2)c(-c2ccnc(Nc3ccc(N4CCOCC4)nc3)n2)s1 [GSK1804250] | 0 | 0 | 0 | 10 | 0 | 0 | 66 | 7 | 0 | 0 | 0 | 46 | 9 | 78 | 1 | 0 | 4 | 59 | 12 | 15 |

Reference: publication PMC5540273 (PLoS ONE, 2017)
